The supplement of paper PMC6805474

How the values were obtained:
[1] = tested on: Schistosoma mansoni schistosomula (LE); assay: XTT viability relative to DMSO control; higher = more viable (less active); settings: 72 h; 10 µM
Method: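 XTT/PMS was then added for a further 24 h (72 h total) and A450 was read. % viability = (sample - heat-killed control)/(DMSO control - heat-killed control) x 100, from duplicate wells in two independent experiments.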

[2] = tested on: Schistosoma mansoni schistosomula (NMRI); assay: phenotypic severity score (0-4); higher = more antischistosomal effect, active = 2 or more; settings: 10 µM
[3] = tested on: Schistosoma mansoni schistosomula (Liberian); assay: drug effect (1 - score/DMSO control score) (fraction); higher = more antischistosomal effect, active = 0.5 or more; extreme values may be limits of the assay; settings: 10 µM
Procedure, shortened: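 Schistosomula of the Liberian strain of Schistosoma mansoni were mechanically transformed from cercariae, pre-incubated for at least 12 h, and placed at 50 per well in flat-bottom 96-well plates with Medium 199 containing 5% FCS. Compounds were tested in duplicate at 10 µM at 37 °C and 5% CO2, alongside wells holding 0.1% DMSO. Parasites were scored visually at 10× after 24, 48 and 72 h on a quarter-point scale running from 3 (normal) to 0 (dead). Drug effect came from the mean test-well score relative to the mean DMSO-well score, with negative values set to zero and plates accepted only when the DMSO wells averaged at least 2.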
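For phenotypic severity score (0-4) in this document: visual microscopic scoring of shape, motility and density changes versus 0.5% DMSO solvent controls, one point per descriptor, degeneracy or death scored 4, mean of duplicate wells.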

SMILES	XTT viability [1]	phenotypic severity score ([2]; 24 h)	phenotypic severity score ([2]; 48 h)	phenotypic severity score ([2]; 72 h)	drug effect ([3]; 24 h)	drug effect ([3]; 48 h)	drug effect ([3]; 72 h)
Cc1nn(C(=O)Nc2cccc(C(F)(F)F)c2)c(C)c1Sc1ncccn1	137%	0 (inactive)	0 (inactive)	0 (inactive)	0.15 (inactive)	0.167 (inactive)	0.312 (inactive)
Nc1nccc2ccc(Oc3ccncc3)cc12	152%	0 (inactive)	0 (inactive)	0 (inactive)	0.1 (inactive)	0.222 (inactive)	0.375 (inactive)
c1ccc(-c2cc(N3CCCCC3)c3ccccc3n2)nc1	59.9%	1 (inactive)	0 (inactive)	1 (inactive)	0.15 (inactive)	0.243 (inactive)	0.389 (inactive)
COc1cccc(OC)c1C(=O)Nc1ccc(Cl)c(-c2nc3ccccc3s2)c1	108%	2 (active)	2 (active)	2 (active)	0.4 (inactive)	0.5 (active)	0.625 (active)
CC(C)(C)n1nc(Cc2ccc(F)c(Cl)c2)c2c(N)ncnc21	98.7%	0 (inactive)	0 (inactive)	0 (inactive)	0.0811 (inactive)	0.167 (inactive)	0.188 (inactive)
O=C(Nc1ccccc1-c1nc2c(C(=O)O)cccc2o1)c1ccccc1	54.1%	0 (inactive)	0 (inactive)	0 (inactive)	0.05 (inactive)	0.027 (inactive)	0.0303 (inactive)
CC1CC1C(=O)NC1CCN(CC2(c3ccccc3)CCCCC2)CC1 (configuration not stated)	82.4%	1 (inactive)	0 (inactive)	0 (inactive)	< 0 (inactive)	0.0811 (inactive)	0.222 (inactive)
CCOc1ccc(OCC(=O)Nc2cc(C)cc(C)c2)cc1	67%	0 (inactive)	0 (inactive)	0 (inactive)	0.0909 (inactive)	0.05 (inactive)	0.158 (inactive)
COc1cc(C(F)(F)F)nc2ccc(C)c(N)c12	79.3%	0 (inactive)	0 (inactive)	0 (inactive)	0.136 (inactive)	0.05 (inactive)	0.0526 (inactive)
CCOc1ccccc1C(=O)Nc1cccc(-c2nc3ncccn3c2C)c1	107%	0 (inactive)	0 (inactive)	0 (inactive)	0.0811 (inactive)	0.389 (inactive)	0.625 (active)
CC(C)(C)OC(=O)N1CCC(Cn2nc(-c3cnc4ccccc4c3)c3c(N)ncnc32)CC1	125%	1 (inactive)	4 (active)	4 (active)	0.405 (inactive)	0.444 (inactive)	0.688 (active)
Cc1cc(C)n(-c2ccc(NC(=O)C3CCN(Cc4cnc(C)s4)CC3)cc2)n1	135%	0 (inactive)	0 (inactive)	0 (inactive)	0.1 (inactive)	0.135 (inactive)	0.152 (inactive)
CCC(=O)Nc1ccccc1C(=O)Nc1ccccn1	87.3%	1 (inactive)	0 (inactive)	0 (inactive)	0.136 (inactive)	0.3 (inactive)	0.236 (inactive)
COc1ccc(Oc2ccc([C@@H](C)N(C)c3ncc4c(N)nc(N)nc4n3)cc2)cc1	4.74%	4 (active)	4 (active)	4 (active)	0.526 (active)	0.5 (active)	0.5 (active)
Cc1cc(OCC(=O)NCc2ccccc2)c2cc(Br)ccc2n1	111%	0 (inactive)	0 (inactive)	0 (inactive)	0.1 (inactive)	0.0556 (inactive)	0.0625 (inactive)
CC(C)(C)OC(=O)N1CCN(c2nccc(-c3ccc(-c4ccc(Cl)cc4)s3)n2)CC1	93.7%	0 (inactive)	0 (inactive)	0 (inactive)	0.182 (inactive)	0.15 (inactive)	0.182 (inactive)
CO[C@@H](C(=O)N1Cc2[nH]nc(NC(=O)c3ccc(N4CCN(C)CC4)cc3)c2C1)c1ccccc1	97.4%	0 (inactive)	0 (inactive)	0 (inactive)	0.15 (inactive)	0.243 (inactive)	0.278 (inactive)
N#Cc1nc(-c2ccccc2F)oc1NCCc1ccccc1	94%	0 (inactive)	0 (inactive)	0 (inactive)	0.2 (inactive)	0.111 (inactive)	0.125 (inactive)
Nc1ncnc2c1ncn2[C@@H]1O[C@H](COS(=O)(=O)NC(=O)c2ccccc2O)[C@@H](O)[C@H]1O	113%	0 (inactive)	0 (inactive)	0 (inactive)	0.1 (inactive)	0.111 (inactive)	0.125 (inactive)
FC(F)(F)c1cnc(Sc2nnc(-c3ccncc3)o2)c(Cl)c1	74%	0 (inactive)	1 (inactive)	2 (active)	0.459 (inactive)	0.778 (active)	0.938 (active)
Cc1ccc(S(=O)(=O)Nc2ccc(CN3CCN(C(=O)c4cccc(C#N)c4)CC3)cc2)cc1	131%	0 (inactive)	1 (inactive)	1 (inactive)	0.05 (inactive)	0.0556 (inactive)	0.0625 (inactive)
